PubChem BioAssay (NCATS)
Inconclusive results are not listed. Active and inactive are the calls of the source. Unless noted, calls follow the shape of the dose curve; as a rule, active = well fitted curve in the direction sought with a large enough effect; inconclusive = small, poorly fitted or top-dose-only effect, or another doubt; inactive = no such curve, though single readings can be large; an effect the other way counts as inactive or inconclusive.

What was measured:
[1] = Validation screen for small molecules that induce DNA re-replication in MCF 10A normal breast cells (AID 463097); also: potency is read from the fitted curve at half-maximal effect; nearly all actives have a fitted effect of over 60% in size
Summary of the method: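 Read-out is Hoechst total nuclear intensity by fluorescence scanning imager, flagging increased high-DNA-content nuclei. Compounds were incubated with MCF 10A cells for 48 hr (37 C, 5% CO2) before 40 min staining.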

[2] = biological target: Tumor susceptibility gene 101 protein (Homo sapiens) (UniProt Q99816); test: qHTS Validation Assay for Iinhibitors of HIV-1 Budding by Blocking the Interaction of PTAP/TSG101 (AID 485342; calls by dose curve)
Summary of the method: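 Fluorescence polarization of 50 nM FITC-PTAP peptide bound to 10 uM Tsg101 binding domain was read after 20 min room-temperature incubation with compounds, in 10 mM HEPES pH 7.5, 0.15 M NaCl, 0.01% Tween 20.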

[3] = biological target: ATP-dependent 6-phosphofructokinase (Trypanosoma brucei brucei) (UniProt O15648); test: qHTS Validation Assay to Find Inhibitors of T. brucei phosphofructokinase (AID 485368); details: outcome: dose series up to 57.5 µM
Summary of the method: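 qHTS format, up to 57 uM. PFK 1.25 nM; F6P 0.5 mM; ATP 0.1 mM; 5 mM MgCl2, 0.01% Tween20, 0.1% BSA; 0.1 M TEA pH 8.0; 45 min RT; ADP-Glo readout; no-enzyme control = full inhibition.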

[4] = Quantitative high throughput screen for delayed death inhibitors of the malarial parasite plastid, 48 hour incubation (AID 488752); also: nearly all actives have a fitted effect of over 65% in size; also: potency is read from the fitted curve at half-maximal effect
Summary of the method: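 Cultures: infected erythrocytes at final 2% hematocrit and 0.1% parasitemia in Albumax-supplemented RPMI. Parasites express integrated firefly luciferase. Incubation with compound lasts 48 h before luminescent detection of remaining reporter activity.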

[5] = biological target: Thioredoxin reductase 1, cytoplasmic (Rattus norvegicus) (UniProt O89049); test: qHTS Assay for Substrates of Mammalian Selenoprotein Thioredoxin Reductase 1 (TrxR1) (AID 488772);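 also: series mostly up to about 57 µM; a drop in NADPH fluorescence below the no-compound background marks a TrxR1 substrate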
Summary of the method: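 In this dual-purpose format, potential substrates are identified from the first fluorescence read after selenite addition, not from the 8-minute delta. Rat enzyme is preincubated with NADPH and then with compound at ~22 deg C.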

[6] = biological target: Ubiquitin carboxyl-terminal hydrolase 2 (Homo sapiens) (UniProt O75604); test: qHTS Validation Assay for Inhibitors of Ubiquitin-specific Protease USP2a Using CHOP2 as the Reporter (AID 463106)
Summary of the method: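 Fluorescence read-out at Ex 485nm/Em 531nm after 60min RT, following addition of 25nM Ub-CHOP2 plus 25nM reporter substrate to USP2 core (10nM) pretreated 30min with compound. Data normalized to NEM full inhibition; concentration-response curves fitted.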

[7] = biological target: DNA polymerase III PolC-type (Bacillus subtilis (strain 168)) (UniProt P13267); test: qHTS Validation Assay for the Inhibitors of DNA Replication in Gram-Positive Bacteria (AID 485295);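 also: reconstituted holoenzyme with PolC plus beta clamp SSB and primase; PicoGreen fluorescence of double-stranded DNA made on primed circular M13 template; series mostly up to about 57 µM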
Summary of the method: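 Double-stranded DNA product detected by PicoGreen fluorescence after EDTA quench. Compound incubated with B. subtilis holoenzyme (PolC, beta subunit, SSB, primase) before substrate addition; primed replication of M13Gori with dNTPs and NTPs at room temperature; DMSO defines 0% inhibition.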

[8] = qHTS Validation Assay to Find Inhibitors of Chronic Active B-Cell Receptor Signaling (AID 485345; active = well fitted curve in the direction sought with a large enough effect in the main read-out, with a control signal flat, not every such curve was filed as active)
Summary of the method: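 TMD8 ABC-DLBCL cells stably carrying doxycycline-inducible IkappaBalpha–green luciferase fusion plus unfused red luciferase; compounds 46 uM to 3 nM, 4 h at 37C with doxycycline. Corrected green/red luminescence ratio normalized to 10 uM MG-132 and basal cell wells; curves fitted.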

[9] = biological target: Beta-2 adrenergic receptor (Homo sapiens) (UniProt P07550); test: qHTS validation assay of beta-arrestin-biased ligands of beta2-adrenergic receptor (AID 485366)
Summary of the method: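 Compound series up to 46 microM applied to beta2-AR/beta-arrestin Tango cells, 18 hr, 37 degrees C, 5% CO2. Read-out: tTA-driven luciferase luminescence, converted to %Activity; concentration-response curves assigned curve classes.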

Measured: Potency

Sequence of ATP-dependent 6-phosphofructokinase (Trypanosoma brucei brucei) (O15648 whole entry, looked up): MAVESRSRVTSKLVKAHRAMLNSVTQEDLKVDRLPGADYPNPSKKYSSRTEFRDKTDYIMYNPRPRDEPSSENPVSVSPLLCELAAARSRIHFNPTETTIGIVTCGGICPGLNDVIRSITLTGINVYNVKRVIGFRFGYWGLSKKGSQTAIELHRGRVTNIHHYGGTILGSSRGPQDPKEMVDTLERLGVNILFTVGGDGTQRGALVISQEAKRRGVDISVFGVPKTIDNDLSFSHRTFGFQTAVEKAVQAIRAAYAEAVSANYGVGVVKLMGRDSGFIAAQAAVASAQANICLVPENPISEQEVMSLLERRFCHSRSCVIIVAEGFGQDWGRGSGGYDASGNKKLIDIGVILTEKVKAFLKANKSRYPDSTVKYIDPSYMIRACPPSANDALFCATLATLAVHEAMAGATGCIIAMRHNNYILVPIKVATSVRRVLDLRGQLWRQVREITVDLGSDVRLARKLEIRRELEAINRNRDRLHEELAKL
Sequence of Tumor susceptibility gene 101 protein (Homo sapiens) (Q99816 whole entry, looked up, the tested form may be a part): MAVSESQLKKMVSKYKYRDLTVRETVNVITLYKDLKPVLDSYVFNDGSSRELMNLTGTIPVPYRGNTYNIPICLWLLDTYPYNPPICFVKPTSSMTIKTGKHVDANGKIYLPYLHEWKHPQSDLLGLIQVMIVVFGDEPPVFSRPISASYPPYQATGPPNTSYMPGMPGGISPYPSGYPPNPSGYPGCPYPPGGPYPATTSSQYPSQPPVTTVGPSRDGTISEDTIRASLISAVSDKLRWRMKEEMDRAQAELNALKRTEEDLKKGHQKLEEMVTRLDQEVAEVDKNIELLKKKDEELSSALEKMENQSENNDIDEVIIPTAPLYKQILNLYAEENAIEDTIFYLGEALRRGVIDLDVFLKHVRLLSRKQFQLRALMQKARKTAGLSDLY
Sequence of Thioredoxin reductase 1, cytoplasmic (Rattus norvegicus) (O89049 whole entry, looked up): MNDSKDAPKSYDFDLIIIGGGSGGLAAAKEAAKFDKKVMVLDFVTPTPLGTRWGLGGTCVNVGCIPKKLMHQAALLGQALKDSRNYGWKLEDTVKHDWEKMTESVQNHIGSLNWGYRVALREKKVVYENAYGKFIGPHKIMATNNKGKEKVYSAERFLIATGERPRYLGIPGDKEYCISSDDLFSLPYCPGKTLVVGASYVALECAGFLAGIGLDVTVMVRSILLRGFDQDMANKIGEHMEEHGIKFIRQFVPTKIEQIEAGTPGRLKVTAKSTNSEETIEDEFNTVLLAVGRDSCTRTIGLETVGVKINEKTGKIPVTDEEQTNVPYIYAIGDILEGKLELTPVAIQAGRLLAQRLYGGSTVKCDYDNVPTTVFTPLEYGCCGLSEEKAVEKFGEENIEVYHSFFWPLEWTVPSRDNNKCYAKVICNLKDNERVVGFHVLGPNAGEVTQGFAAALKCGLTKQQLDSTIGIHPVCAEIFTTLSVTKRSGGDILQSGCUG
Sequence of DNA polymerase III PolC-type (Bacillus subtilis (strain 168)) (P13267 whole entry, looked up): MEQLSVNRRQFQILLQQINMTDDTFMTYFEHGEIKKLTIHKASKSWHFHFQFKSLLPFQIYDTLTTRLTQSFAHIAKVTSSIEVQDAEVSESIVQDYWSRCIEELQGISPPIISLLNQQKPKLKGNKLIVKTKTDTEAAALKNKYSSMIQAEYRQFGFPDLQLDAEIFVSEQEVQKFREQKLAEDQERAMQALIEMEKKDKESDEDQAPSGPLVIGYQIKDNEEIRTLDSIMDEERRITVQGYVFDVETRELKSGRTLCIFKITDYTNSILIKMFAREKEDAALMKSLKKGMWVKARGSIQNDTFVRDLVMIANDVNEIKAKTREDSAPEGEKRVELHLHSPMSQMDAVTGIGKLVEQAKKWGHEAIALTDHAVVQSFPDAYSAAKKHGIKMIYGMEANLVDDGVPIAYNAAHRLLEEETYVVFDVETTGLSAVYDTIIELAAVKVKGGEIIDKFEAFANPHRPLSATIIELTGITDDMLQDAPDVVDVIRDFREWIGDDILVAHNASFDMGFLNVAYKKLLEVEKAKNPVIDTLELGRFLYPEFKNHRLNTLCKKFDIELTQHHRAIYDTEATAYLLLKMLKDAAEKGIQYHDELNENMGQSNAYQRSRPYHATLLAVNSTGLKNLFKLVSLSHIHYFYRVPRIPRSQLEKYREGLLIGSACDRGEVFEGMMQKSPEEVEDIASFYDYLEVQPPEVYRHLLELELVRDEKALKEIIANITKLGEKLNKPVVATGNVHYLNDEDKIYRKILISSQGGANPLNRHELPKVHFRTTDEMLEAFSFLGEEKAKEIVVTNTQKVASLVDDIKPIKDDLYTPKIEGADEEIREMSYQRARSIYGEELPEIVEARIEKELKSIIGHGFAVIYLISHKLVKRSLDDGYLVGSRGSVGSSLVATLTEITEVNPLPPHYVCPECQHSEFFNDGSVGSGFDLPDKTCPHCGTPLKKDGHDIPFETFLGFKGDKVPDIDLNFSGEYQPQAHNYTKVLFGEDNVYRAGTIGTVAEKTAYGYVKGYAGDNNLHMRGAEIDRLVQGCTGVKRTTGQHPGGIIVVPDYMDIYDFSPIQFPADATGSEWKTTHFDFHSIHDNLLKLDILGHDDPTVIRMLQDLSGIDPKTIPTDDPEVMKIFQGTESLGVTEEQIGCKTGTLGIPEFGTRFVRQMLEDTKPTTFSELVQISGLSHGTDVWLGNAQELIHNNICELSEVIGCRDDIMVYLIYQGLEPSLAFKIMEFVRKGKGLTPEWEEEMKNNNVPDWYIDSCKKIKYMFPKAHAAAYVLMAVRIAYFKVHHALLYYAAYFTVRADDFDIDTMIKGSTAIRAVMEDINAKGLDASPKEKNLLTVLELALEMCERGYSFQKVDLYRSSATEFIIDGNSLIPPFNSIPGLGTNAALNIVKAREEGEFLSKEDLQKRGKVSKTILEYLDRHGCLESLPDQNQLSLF
Sequence of Beta-2 adrenergic receptor (Homo sapiens) (P07550 whole entry, looked up): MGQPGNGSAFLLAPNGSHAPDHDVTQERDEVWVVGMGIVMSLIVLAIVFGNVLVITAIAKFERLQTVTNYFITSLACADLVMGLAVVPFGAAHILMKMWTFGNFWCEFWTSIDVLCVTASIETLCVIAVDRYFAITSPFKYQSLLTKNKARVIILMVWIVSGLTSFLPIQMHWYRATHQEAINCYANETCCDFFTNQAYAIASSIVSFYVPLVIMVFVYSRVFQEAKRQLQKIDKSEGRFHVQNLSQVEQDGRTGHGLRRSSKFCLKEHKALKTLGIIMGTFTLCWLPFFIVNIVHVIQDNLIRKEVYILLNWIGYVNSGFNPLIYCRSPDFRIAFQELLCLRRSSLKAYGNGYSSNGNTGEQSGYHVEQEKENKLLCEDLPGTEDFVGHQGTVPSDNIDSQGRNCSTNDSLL
Sequence of Ubiquitin carboxyl-terminal hydrolase 2 (Homo sapiens) (O75604 whole entry, looked up): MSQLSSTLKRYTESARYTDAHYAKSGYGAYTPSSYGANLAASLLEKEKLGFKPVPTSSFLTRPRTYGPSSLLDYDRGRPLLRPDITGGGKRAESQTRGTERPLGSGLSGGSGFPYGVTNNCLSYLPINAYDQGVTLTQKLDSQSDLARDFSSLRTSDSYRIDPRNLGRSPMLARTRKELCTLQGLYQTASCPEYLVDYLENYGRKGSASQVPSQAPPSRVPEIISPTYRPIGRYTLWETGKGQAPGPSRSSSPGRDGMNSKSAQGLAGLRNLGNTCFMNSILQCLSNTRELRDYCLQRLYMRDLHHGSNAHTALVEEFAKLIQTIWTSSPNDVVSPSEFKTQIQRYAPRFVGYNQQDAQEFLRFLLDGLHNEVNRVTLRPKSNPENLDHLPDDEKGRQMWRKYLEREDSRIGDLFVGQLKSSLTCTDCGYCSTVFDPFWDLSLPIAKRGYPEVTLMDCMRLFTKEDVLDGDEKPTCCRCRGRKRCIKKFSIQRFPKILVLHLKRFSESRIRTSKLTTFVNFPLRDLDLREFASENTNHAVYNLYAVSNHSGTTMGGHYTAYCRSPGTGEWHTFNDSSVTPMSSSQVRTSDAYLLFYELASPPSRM

CCOC(=O)C1=C(C)NC(C)=C(C(=O)OC)C1c1cccc(Cl)c1Cl (stereo not drawn)
inactive: [2] | [3] | [5]
active: [1] 11.2 µM | [4] 11.7 µM

CCCCNc1ccc(C(=O)OCCN(C)C)cc1
inactive: [6] | [7] | [2] | [8] | [9] | [3] | [4] | [5]

CN1C[C@H](C(=O)N[C@]2(C)O[C@@]3(O)[C@@H]4CCCN4C(=O)[C@H](Cc4ccccc4)N3C2=O)C[C@@H]2c3cccc4[nH]cc(c34)C[C@H]21
inactive: [6] | [7] | [2] | [9] | [3]
